Data taken from PubChem BioAssay (NCI).
The panel holds about 79,000 compounds, 15% with a hit somewhere; the sample as a whole holds those more often. A number with no mark means an inactive call. The source made the active and inactive calls. Rule as the data show it: active = growth inhibition above about 70%; inactive = the rest.

How the values were obtained:
[1] = NCI Yeast Anticancer Drug Screen. Data for the rad50 strain (AID 155);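 also: 0% = growth of vehicle-only cultures of the same strain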; conditions: S. cerevisiae rad50 strain growth inhibition; at 50.0 µM; hits give high values
Summary of the method: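 Cells are treated with compound, grown, and their growth is then scored against vehicle-only cultures of the same repair-deficient yeast strain.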

[2] = NCI Yeast Anticancer Drug Screen. Data for the mec2-1 strain (AID 157); conditions: S. cerevisiae mec2-1 strain, at 50.0 µM, hits give high values
Summary of the method: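 Compounds were applied to mec2-1 yeast cells. Their growth was then compared with that of vehicle-treated cultures to give growth inhibition.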

[3] = NCI Yeast Anticancer Drug Screen. Data for the sgs1 mgt1 strain (AID 161);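 also: 0% = growth of cultures given vehicle only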; conditions: S. cerevisiae sgs1 mgt1 strain, at 50.0 µM, hits give high values
Summary of the method: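 This yeast growth screen uses a strain with defined DNA-repair lesions; compound-treated growth is compared with vehicle-treated growth.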

[4] = NCI Yeast Anticancer Drug Screen. Data for the cln2 rad14 strain (AID 165);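 also: 0% = growth equal to vehicle treated cultures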; conditions: S. cerevisiae cln2 rad14 strain, at 50.0 µM, hits give high values
Summary of the method: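 Strain: cln2 rad14 yeast, altered in cell cycle control and DNA damage repair. Read-out: growth inhibition vs vehicle.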

[5] = NCI Yeast Anticancer Drug Screen. Data for the bub3 strain (AID 167); conditions: S. cerevisiae bub3 mutant strain, at 50.0 µM, hits give high values
Summary of the method: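 Part of a panel of yeast mutants defective in DNA damage repair or cell cycle regulation. Each strain is grown with compound, and inhibition is calculated relative to solvent-treated cultures.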

[6] = NCI Yeast Anticancer Drug Screen. Data for the mlh1 rad18 strain (AID 175); conditions: S. cerevisiae mlh1 rad18 strain growth inhibition; at 50.0 µM; hits give high values
Summary of the method: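 A repair-deficient yeast strain is exposed to test compound, and growth is scored relative to vehicle-treated controls.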

Row | Compound | growth inhibition [1] | growth inhibition [2] [%] | growth inhibition [3] | growth inhibition [4] [%] | growth inhibition [5] [%] | growth inhibition [6] [%]
1 | CCOc1ccc(/C=C2\CCc3ccccc3C2=O)cc1 | 16.4% | 16.6 | 22.7% | 20.9 | 26.9 | 21.6
2 | O=CC(O)C(O)C(O)C(O)COC(=S)OCC(O)C(O)C(O)C(O)C=O (stereo not given) (tested in a mixture with another compound) | -4.35% | -10.1 | -2.85% | -3.1 | 6.05 | -4.25
3 | Fc1ccc(NC(=S)Nc2ccc(F)cc2)cc1 | -19.4% | -5.8 | -10.7% | -6.65 | 15.1 | 3.4
4 | O=C(O)Cc1[nH]c(=O)[nH]c(=O)c1CCl | -27.9% | -7.75 | -10.1% | -1.3 | -19.2 | -18.1
5 | COc1ccc(CCl)c(C)c1OC | 32.7% | 5.75 | 18.9% | 2.75 | 16.1 | -10.7
6 | CC(C)N(CCCCO)C(C)C | -0.75% | -0.3 | 14.2% | 0.05 | 2.7 | 3.3
7 | CC(C)[Si](C#CC[Si](C(C)C)(C(C)C)C(C)C)(C(C)C)C(C)C | -13.8% | -6 | -17.4% | -17.6 | -20.3 | -9.35
8 | O=C1NCCCCC1CC/C=C/c1ccccc1 (stereo not given) | -13.7% | -23.2 | -3.7% | -9.6 | 32.5 | -5.85
9 | CC(CN1CCCC1)(Oc1ccccc1)C(=O)c1ccccc1 (stereo not given) | 16.6% | -0.45 | 15.1% | 7.8 | 10.1 | 2.45
10 | COc1cccc(/C=N\c2nc(-c3ccccc3Cl)cs2)c1O | 44% | 5.15 | 32.4% | 21.9 | 39.6 | 27.4
11 | O=S1C2CCC(Br)C1CCC2Br (stereo not given) | 7.95% | -6.15 | 23.1% | -5.35 | 5.5 | 12.4
12 | COc1ccc(S(=O)(=O)N/N=C/c2cc(I)cc([N+](=O)[O-])c2O)cc1OC | 35% | 22.1 | 17.1% | 4.95 | -3.75 | 38
13 | CCCCC(CC)C1OCC(O)CO1 (stereo not given) | 8.8% | 3.3 | 2.55% | 5.1 | -13.2 | -14.3
14 | CCCCCCCCCCCCCCCCC(=O)O | -12.9% | -15.8 | -22.6% | -27.8 | 16.8 | -7.85
15 | Nc1nn2c(nc(N)c3c(N)[nH]nc32)c1N=Nc1ccc(Br)cc1 | -1.35% | 11.8 | -4.95% | 10.2 | 13.2 | 0.1
16 | O=C(O)Cc1ccccc1-c1ccccc1 | -22.2% | -8.15 | -19.2% | 22.4 | -6.2 | -43.2
17 | COc1ccc(N(N=Nc2ccccc2)C(C)=O)cc1 | -2.05% | 2 | 30.9% | -4.75 | -16.7 | 11.9
18 | Cc1cc(O)c(C(C)C)cc1N=O | 22.2% | -7.25 | 18.5% | 16.6 | -15.6 | 6.35
19 | O=C(Nc1cccc(Cl)c1)ON1C(=O)C2C(C1=O)C1(Cl)C(Cl)C(Cl)C2(Cl)C1(Cl)Cl (stereo not given) | 0.4% | 19.4 | -15.8% | -1.35 | -24 | -16.1
20 | Cc1[nH]c(=O)n2c(C)nnc2c1C(=O)O | -5.3% | -4.15 | 1.95% | -10.2 | -2.7 | -1.55
21 | c1ccc(N2CCN(C(c3cccs3)N3CCN(c4ccccc4)CC3)CC2)cc1 | 7.35% | 8.9 | 0.8% | -4.15 | -5.5 | 19.1
22 | CC(C)CC(=O)c1ccccn1 | -10.1% | -30.9 | -16.1% | 7.95 | -19 | -0.35

Row | Compound | growth inhibition [1] | growth inhibition [2] [%] | growth inhibition [3] | growth inhibition [4] [%] | growth inhibition [5] [%] | growth inhibition [6] [%]
23 | NNC(=O)c1c(-c2cccnc2)cnc2ccccc12 | -29.4% | -20.6 | -29.3% | -6.8 | -4.8 | -31.4
24 | CC1OC(OCC2OC(Oc3ccc4c(=O)c(-c5ccc6c(c5)OCO6)coc4c3)C(O)C(O)C2O)C(O)C(O)C1O (stereo not given) | 15.1% | 3.15 | 12.6% | 28.1 | 20.4 | 8.85
25 | C[C@@]12CCC[C@H]1[C@@H]1CC=C3C[C@@H](S)CC[C@]3(C)[C@H]1CC2 | -6.75% | 4.5 | -3.25% | -31.1 | -6.9 | -13.7
26 | CCOC(=O)C(N)Cc1cc(I)c(O)c(I)c1 (stereo not given) | -20.1% | -31.1 | -14.4% | 7.8 | -23.2 | -25.1
27 | NC(=O)c1ccc(C(F)(F)F)cc1O | 7.6% | 12.6 | -4.65% | -21.4 | 1.2 | 10
28 | CCCC(=O)Oc1ccc(CC)cc1 | 25.5% | 15.4 | 8.75% | -20.4 | 14.5 | 20.9
29 | NC(=O)C1C=CN(Cc2ccccc2)C=C1 | -5.2% | 7.45 | -0.65% | -12.8 | 23.4 | 7.3
30 | CCc1cn(O)c(C)cc1=N | 25.3% | 11.1 | 6.15% | 5.8 | 12 | 21.1
31 | c1ccc([P+](CC[P+](c2ccccc2)(c2ccccc2)c2ccccc2)(c2ccccc2)c2ccccc2)cc1 | -11.7% | -15.6 | -1.45% | -31.8 | -12.4 | -16.4
32 | COC(=O)c1ccccc1N=NNc1ccc(C(F)(F)F)c([N+](=O)[O-])c1 | -10.4% | -1.85 | 16.1% | -2.35 | 9.95 | -11.7
33 | Cc1ccc(N2C(=O)CNC2=O)cc1 | -10.3% | -5 | -7.8% | -27.2 | 1.2 | -6.45
34 | CC(CN(C)C)CN1c2ccccc2Sc2ccccc21 (stereo not given) | -6.7% | -2.4 | -7% | -2.95 | 5.65 | 8.35
35 | CC(C)CCCC(C)C1CCC2C3CCC4CC(=O)/C(=C\O)CC4(C)C3CCC12C (stereo not given) | 70.3% (active) | 51.5 | 79.4% (active) | 38.6 | 25.6 | 67.2
36 | Cc1ccc(C(=O)c2ccc(C)cc2)cc1 | -2.55% | -4.45 | 13% | -3.7 |  | 15.1
37 | CS(=O)(=O)OCCCCCCCCCOS(C)(=O)=O | -10.9% | -26.1 | -3.6% | -0.05 |  | -12.3
38 | CCOC(=O)c1ccc(NCc2cccc([N+](=O)[O-])c2)cc1 | 10.2% | -18.5 | 10.4% | 0.45 |  | 31.6
39 | CC(=O)CC(=O)Nc1ccccc1[N+](=O)[O-] | -7.05% | -24.4 | -0.65% | 15.9 |  | -9.65
40 | O=C1c2ccccc2C(c2ccccc2)C1c1ccccc1 (stereo not given) | 22.8% | 15.9 | 17.6% | -16.6 |  | 0.8
41 | CCOC(=O)C1(C)CCCCC1=O (stereo not given) | 7.45% | -6.55 | 3.2% | 7.95 |  | 2.95
42 | CCN(CC)CCOC(=O)c1c(C)cc(C)cc1C | -6.3% | -9.4 | 4.9% | -41.5 |  | -7.9
43 | COC(=O)c1c2c(cc3c1CC1(Cc4cc5c(cc4C1=O)CCC5)C3)CCC2 (stereo not given) | -23.4% | -37 | -2.4% | 0.45 |  | 3.3
